Reference: PubChem BioAssay AID1259354 (Paczesny and Yang Labs, IUPUI and University of Michigan, 2018)
Screen size: about 78,000 compounds; about 1,800 (2.3%) were called active. Another 27% or so got no clear call; they are omitted. No stated cut-off is given here; in the data, active means inhibition above about 30%; inconclusive means mostly about 10% to 28%; inactive means weaker than that. The entries come from a sample that favours actives as a whole.

The molecules below were run against Interleukin-1 receptor-like 1 (Homo sapiens) (UniProt Q01638) (assay: blocks human ST2 binding to IL-33, primary screen, biochemical, AlphaLISA (AID 1259354)). Details: AlphaLISA ST2-Fc/biotin-IL-33 interaction, 1 h; at 17 µM, stronger effect = higher value.
Chain of Interleukin-1 receptor-like 1 (Homo sapiens) (Q01638 whole entry, looked up): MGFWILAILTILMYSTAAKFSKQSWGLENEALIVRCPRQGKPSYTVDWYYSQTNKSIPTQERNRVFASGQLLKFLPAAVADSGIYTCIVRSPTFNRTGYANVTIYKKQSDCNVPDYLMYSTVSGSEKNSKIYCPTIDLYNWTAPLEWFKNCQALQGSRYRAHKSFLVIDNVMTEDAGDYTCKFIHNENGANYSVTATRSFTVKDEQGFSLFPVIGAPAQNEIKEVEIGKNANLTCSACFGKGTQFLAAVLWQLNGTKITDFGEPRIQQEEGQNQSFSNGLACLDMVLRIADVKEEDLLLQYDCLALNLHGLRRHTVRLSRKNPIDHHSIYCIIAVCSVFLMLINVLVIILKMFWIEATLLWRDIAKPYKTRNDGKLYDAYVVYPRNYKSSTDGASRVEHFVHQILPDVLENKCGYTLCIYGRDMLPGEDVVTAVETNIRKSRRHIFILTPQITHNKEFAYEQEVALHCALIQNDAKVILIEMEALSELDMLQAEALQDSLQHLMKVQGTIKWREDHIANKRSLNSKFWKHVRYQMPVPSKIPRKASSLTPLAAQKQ

SMILES	inhibition
Cc1ccc(N2C(=O)CC(Nc3ccc(N4CCOCC4)cc3)C2=O)c(Br)c1 (configuration not stated)	56% (active)
COc1ccc(CCNS(=O)(=O)c2cccc3cccnc23)cc1OC	inactive
CC(=O)C1=C(C)OC(N)=C(C#N)C1c1ccccc1 (configuration not stated)	inactive
N#C/C(=C/c1ccc2c(c1)OCO2)c1nc(-c2cccc(Br)c2)cs1	30% (active)
COc1ccc(N2CN=c3s/c(=C\c4ccccn4)c(=O)n3C2)cc1	32% (active)
COc1cc(OC)cc(C(=O)N2c3ccccc3Sc3ccccc32)c1	inactive
O=C(CN1C(=O)C2CCCCN2C(=O)c2ccccc21)NCC1CCCO1 (configuration not stated)	inactive
COCc1cc(CNC(=O)c2csc3c2CCCC3)[nH]n1	inactive
CC(C)N(C(=O)Cn1c(Cl)nc2c1c(=O)n(C)c(=O)n2C)c1ccccc1	inactive
CCOc1ccc(NS(=O)(=O)c2ccc(NC(=O)c3ccccc3Br)cc2)cc1	inactive
CCn1c(=O)cc(O)c2ccccc21	85% (active)
Cc1cccc(NC(=O)CN2C(=O)CC(c3ccccc3)=Nc3ccccc32)c1	inactive
O=C(CCCc1ccccc1)NC1CCCCC1	inactive
COc1ccc(C2C(=C(O)c3ccc(Cl)cc3)C(=O)C(=O)N2CCCN(C)C)c(OC)c1 (configuration not stated)	inactive
COc1ccccc1C(=O)N/C(=C\c1ccc2c(c1)OCO2)C(N)=O	inactive
CCOc1ccc(-c2cc(C)n3nc(C(=O)OC)cc3n2)cc1	inactive
Cn1c(=O)c2c(SCC(=O)NC3CCCC3)nc(-c3ccc(F)cc3)nc2n(C)c1=O	inactive
Cc1ccc(C(=O)Nc2ccc3nn(-c4ccccc4)nc3c2)cc1	inactive
O=C(Nc1cccc(-c2cccc(Cl)c2)c1)C1CCN(C(=O)c2ccccc2)CC1	inactive
COc1ccc(C2=NN3COc4ccc(Br)cc4C3C2)cc1 (configuration not stated)	36% (active)
CCCOc1ccccc1/C=C1/C(=O)N=C(N)N1C	inactive
O=C(Nc1ccc(Cl)cc1)Nc1ccc2n(c1=O)C[C@H]1C[C@@H]2CN(C(=O)Cc2cccs2)C1	inactive
O=C(Nc1ncnc2sc3c(c12)CCCC3)c1ccccc1	inactive

SMILES	inhibition
N#Cc1c(NC(=O)CCCC(=O)O)sc2c1CCCC2	inactive
N#Cc1c(SCC(=O)Nc2ccccc2)ncc2cc3ccccc3nc12	32% (active)
O=C(NC1CCCCC1)N1CCC(n2cc(-c3ccccn3)nn2)CC1	inactive
COc1ccc(C2C(C(=O)N3CCC(C)CC3)c3cc(OC)c(OC)cc3C(=O)N2C)cc1 (configuration not stated)	inactive
O=C(Nc1ccc([N+](=O)[O-])cc1)c1ccc(Br)cc1	inactive
O=C(O)c1ccc(C(=O)c2ccc([N+](=O)[O-])cc2)cc1	inactive
COc1ccc(S(=O)(=O)ON=C2C=CC(=O)C=C2)cc1	32% (active)
CCCc1nc(CN(C)C(=O)c2c(O)cccc2O)no1	inactive
O=C(CN1C(=O)/C(=C\c2ccc(C(F)(F)F)cc2)Sc2ccccc21)NCc1ccco1	32% (active)
O=C(CN1C(=O)/C(=C\c2ccc(C(F)(F)F)cc2)Sc2ccccc21)NCC1CCCO1 (configuration not stated)	30% (active)
COc1ccccc1NC(NC(=O)c1cccc(Cl)c1)C(Cl)(Cl)Cl (configuration not stated)	inactive
O=[N+]([O-])c1cccc(-c2noc([C@@H]3C[C@@H](O)CN3Cc3ccc(C(F)(F)F)cc3)n2)c1	inactive
O=C(O)c1cc(Br)ccc1N=Cc1nc(-c2ccccc2)oc1O	inactive
COc1ccc(C(=O)Nc2c3c(nn2-c2ccc(F)cc2)CS(=O)C3)c(OC)c1 (configuration not stated)	inactive
O=C(CCCn1cnnn1)N1CCOC(c2ccc(Cl)c(Cl)c2)C1 (configuration not stated)	inactive
Cc1nn(C(=O)c2cccs2)c(C)c1Sc1ccccc1	inactive
Cc1cc(C)c2c(CC(=O)NCc3cccnc3N3CCOCC3)coc2c1	inactive
CCOc1ccc(C(C)=O)cc1N1C(=O)C2C3C=CC(CC3)C2C1=O (configuration not stated)	inactive
O=C(Nc1nc2c(cc3c4c(cccc42)CC3)s1)c1ccc(S(=O)(=O)N2CCOCC2)cc1	inactive
CC1CCCC(C)N1C(=O)c1cccc2c1-c1ccccc1C2=O (configuration not stated)	inactive
N#CC1=C(N)OC2=C(C(=O)CC(c3ccccc3)C2)C1c1cccs1 (configuration not stated)	inactive
O=C(NC(Nc1cccc([N+](=O)[O-])c1)C(Cl)(Cl)Cl)c1ccc(Br)cc1 (configuration not stated)	inactive
Cn1c(CC2CCNCC2)nnc1SCCOc1ccc(Cl)cc1	inactive

SMILES	inhibition
Clc1ccc(OCCCCN2CCOCC2)c(Br)c1	inactive
CN1C(N)=NC(=O)/C1=C/c1cc(Br)c(O)c(Br)c1	inactive
COc1ccc(/C=C2\C(=O)N(c3ccc(Cl)c(C(=O)O)c3)N=C2C)cc1Br	72% (active)
N#Cc1c(-c2ccccc2)cc(-c2ccccc2)nc1SCC(=O)O	inactive
CCc1ccc(NC(=O)c2ccc(CN3CCOCC3)cc2)cc1	inactive
NC(=O)c1c(NC(=O)c2cc(=O)c3ccccc3o2)sc2c1CCCCC2	inactive
O=C(Nc1c(-c2ccc(F)cc2)nc2ccccn12)c1cccc(F)c1	inactive
Cc1cc(NCCN2CCCCCC2)n2c(nc3ccccc32)c1C#N	45% (active)
O=C(Nc1ccc([N+](=O)[O-])cc1Br)c1ccncc1	inactive
O=C(CSCc1ccccc1)Nc1c(-c2ccc(F)cc2)nc2ccccn12	inactive
Cc1cc(NC(=O)C(NS(=O)(=O)c2cccs2)C(C)C)ccc1Br (configuration not stated)	inactive
O=c1c2c(nc(SCc3ccccc3F)n1-c1ccccc1)CCS2	inactive
O=C(Nc1ccccc1)/C(=C/c1ccc2c(c1)OCO2)NC(=O)c1ccc(Br)o1	inactive
CCOc1ccc(NC(=O)CSc2nc3c(c(=O)n2-c2ccccc2)SCC3)cc1	inactive
CSCCNC(=O)CC1C(=O)NCCN1Cc1ccccc1 (configuration not stated)	inactive
CC1(c2ccccc2NC(=O)c2ccc([N+](=O)[O-])cc2)CC1	30% (active)
Fc1cccc(CC2CN(Cc3cn[nH]c3-c3ccccc3)CCO2)c1 (configuration not stated)	inactive
Fc1ccc(C=Nc2c(-c3ccco3)nc3ccccn23)cc1	49% (active)
O=C(c1cscn1)N1CCCC(CCc2ccccc2C(F)(F)F)C1 (configuration not stated)	inactive
COc1ccc(-c2nc3cc(N=Cc4cccc(OC)c4O)ccc3o2)cc1	43% (active)
Cc1nn(C(=O)c2cccnc2)c(C)c1Sc1ccc(Cl)cc1	inactive
